Bioassay records: PubChem BioAssay, Broad Institute
EBV LMP1 NFkB: reduces LMP1-driven NF-kappaB luciferase signal. LMP1-induced NF-kappaB luciferase reporter cells, luminescence. inhibition, % at 12.5 µM. 350,000 compounds, 0.69% hits. AID 504558; in the data active means inhibition above about 41%; inconclusive means no clear call, values can overlap the other calls;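 further: 0% = neutral control wells and 100% = reference inhibitor control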
PAX8 inh HTS: lowers PAX8-driven luciferase in RMG-I cells; RMG-I TPO-luciferase reporter, SteadyGlo, 24 h; inhibition, % at 12.6 µM; 360,000 compounds, 1.2% hits;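 active means mean replicate inhibition at least 60% with every replicate also reaching 60%; inconclusive means only one of the two criteria is met; inactive means mean below 60% and not all replicates reaching 60%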;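 further: luciferase light reporting Pax8 driven TPO promoter activity; plate controls were median of neutral control wells for no effect and mitoxantrone controls for full effect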
aSyn 5UTR inh: 5' untranslated region of α-synuclein, MLPCN primary screen | alpha-synuclein 5'UTR reporter, inhibitor activity | inhibition, % (tested at 7.5 µM) | AID 1813 | 300,000 compounds, 0.82% hits; in the data active means inhibition above about 60%; inconclusive means no clear call, values can overlap the other calls;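 further: H4 neuroglioblastoma cells stably carrying SNCA 5'UTR luciferase fusion; 0% = DMSO wells and 100% = positive control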
MITF TRPM1 inh: inhibitors of MITF-driven TRPM1 promoter in melanoma cells. inhibition, % at 12.5 µM. 330,000 compounds, 0.83% hits. SK-MEL-5 TRPM1 promoter luciferase, 24 h;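 active means mean inhibition across replicates of 60% or more, whatever share of single replicates reaches that level; inconclusive means some that reach 60%, reason not given; inactive means mean inhibition across replicates below 60%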
Shn3 inh set2: inhibitors of Schnurri-3 3'UTR reporter in osteoblasts; AID 588674; Clone20 osteoblast Shn3 3'UTR firefly luciferase, 24 h; 360,000 compounds, 0.52% hits; inhibition, % at 12.5 µM;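 active means mean inhibition of at least 75% with every replicate also reaching 75%; inconclusive means mean inhibition at least 75% but some replicate below; inactive means mean inhibition below 75%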;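 further: 0% = median of neutral control wells and 100% = pilot-screen positive control compound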
* marks the source's active call; other numbers are inactive results; ? = inconclusive; nt = not tested or not shown; ! = a repeat was not active. Compounds with a hit are over-represented: about 2.1% of the library has one in this group of screens.

SMILES	EBV LMP1 NFkB	PAX8 inh HTS	aSyn 5UTR inh	MITF TRPM1 inh	Shn3 inh set2
COc1ccc(-c2coc3cc4oc(=O)c5ccccc5c4cc23)cc1F	12	3	81*	33	-2
CN(Cc1cc(Cl)cc(Cl)c1)CC(C(=O)c1ccccc1)c1ccccc1 (configuration not stated)	-8	79*	nt	84*	53
C[C@@H]1CN([C@H](C)CO)C(=O)c2cc(NS(=O)(=O)c3cccs3)ccc2O[C@@H](C)CCCCO[C@H]1CN(C)Cc1ccc(C(=O)O)cc1	nt	-36	nt	nt	nt
O=C(CCOc1ccccc1)Nc1ccc(S(=O)(=O)Nc2ncccn2)cc1	2	5	nt	4	-8
Cc1cc2cc3c(cc2nc1SCC(=O)N1CCCC1)OCCO3	-12	-7	2	-10	-13
CCCCCCCCCCCCCCCC[n+]1ccc(C(N)=O)cc1	-2	111*	nt	18	69
COCCn1c(C)cc(C(=O)CSc2nnc(C)s2)c1C	74*	75*	100*	67*	70
O=C1c2ccccc2C(=O)N1CCCCN(C(=O)c1cc([N+](=O)[O-])cc([N+](=O)[O-])c1)c1ccc(Cl)cc1	2	83*	34	12	9
Cc1ccc(-c2cc(=O)c3cc(C)ccc3[nH]2)cc1	24	-1	-36	8	-33
COc1cc2c(c(O)c1OC)C1Cc3ccc(OC)c(OC)c3CN1CC2 (configuration not stated)	nt	nt	nt	nt	6
Cc1ccc(S(=O)(=O)NC2=C(N3CCN(Cc4ccccc4)CC3)C(=O)c3ccccc3C2=O)cc1	-32	-8	-1	41	2
O=C1O[C@@H](c2ccccc2)[C@@H](c2ccccc2)N2[C@@H](c3ccccc3OCCO)[C@]3(C(=O)Nc4ccccc43)[C@@H](C(=O)O)[C@H]12	nt	10	nt	nt	nt
CC(C)OCCCn1c(NN)nc2ccccc2c1=O	0	15	-30	2	4
CCOC(=O)c1cccc(NC(=O)Nc2ccc(OCC)cc2)c1	-2	-55	56	-30	3
COc1ccccc1NC(=O)N1CCCCN2[C@@H](CO)[C@@H](c3ccc(-c4cccc(C)c4)cc3)[C@@H]2C1	nt	104*	nt	nt	nt
Cc1ccc(CNC(=O)Nc2ccc(F)cc2)n1C	-6	13	-27	6	8
CCC(c1nnc(SCC(=O)N2CC(=O)Nc3ccccc32)n1Cc1ccccc1)N(C)C (configuration not stated)	-4	nt	3	0	-14
COc1cc(-c2nc(C(=O)NCC3CCCO3)cc3c2[nH]c2ccccc23)cc(OC)c1OC (configuration not stated)	92*	nt	21	11	40
C[C@@H]1CN([C@@H](C)CO)C(=O)c2cc(NS(=O)(=O)c3ccc(Cl)cc3)ccc2O[C@@H](C)CCCCO[C@@H]1CN(C)Cc1ccc(C(F)(F)F)cc1	nt	-16	nt	nt	nt
COc1ccc(/C=N/Nc2cc(C)nc(-n3nc(C)cc3C)n2)cc1	20	12	6	15	53
CCN1CCN(Cc2ccc(NC(=O)c3ccc(C)c(NC(=O)N4CCNC4=O)c3)cc2C(F)(F)F)CC1	47*!	-17	66*!	12	7
C[C@@H]1CN([C@@H](C)CO)C(=O)c2cc(NC(=O)Nc3ccc(C(F)(F)F)cc3)ccc2O[C@@H](C)CCCCO[C@@H]1CN(C)Cc1ccc2c(c1)OCO2	nt	101*	nt	nt	nt
O=C(O)c1ccccc1NS(=O)(=O)c1ccc2ccccc2c1	-13	-34	14	0	-12
O=Cc1cc2ccccc2nc1SCc1ccc(Cl)cc1	2	nt	95*	48	6
COc1ccc2c3c([nH]c2c1)[C@@H](CO)N(C(=O)C1CC1)CC31CN(Cc2cccc(F)c2)C1	nt	20	nt	nt	nt
SMILES	EBV LMP1 NFkB	PAX8 inh HTS	aSyn 5UTR inh	MITF TRPM1 inh	Shn3 inh set2
Cc1ccc(-c2csc3nc4c5ccccc5c(NCCCN5CCOCC5)nn4c(=O)c23)cc1	nt	nt	-59	nt	nt
CC(=O)N(C(C)=O)c1ccc2nc(C)[nH]c(=O)c2c1	-2	nt	2	-4	9
COc1cc(/C=N/NC(=O)c2cc(-c3c(C)nn(-c4ccccc4)c3C)n[nH]2)ccc1O	0	69*	-55	23	-13
CCn1c(/C=C/c2c(C)n(CC)c3ccccc23)nc2ccccc2c1=O	-14	72*	13	-44	0
Oc1ccc(N2CCN(c3ncnc4sc(-c5ccccc5)cc34)CC2)cc1	9	39	21	8	-13
C=CCn1c(O)c(N=NC(=S)Nc2ccccc2F)c2cc(S(=O)(=O)N3CCOCC3)ccc21	52*	49	78*	14	?
CCN(C(=O)CC(C)C)c1nnc(Cn2nnc3ccccc32)s1	14	7	17	15	63
CN(C(=O)COC(=O)CNC(=O)c1sc2ccccc2c1Cl)C1CCS(=O)(=O)C1 (configuration not stated)	-4	nt	nt	-6	7
O=C(Cn1cnc2c(nnn2Cc2ccccc2)c1=O)N1CCN(c2ccccc2)CC1	83*	29	14	7	0
COc1ccc(C2=Nn3c(nnc3-c3ccccn3)SC2)cc1	2	nt	17	0	11
Cc1c(Cl)cccc1NC(=O)CCN1CCOCC1	5	4	19	-2	7
Cc1cc(C(=O)N/N=C/c2cc(Br)ccc2OC(=O)c2ccccc2Cl)n[nH]1	27	13	?	23	90*
COc1ccc(N2CCN(C(=O)C(=O)c3c[nH]c4ccccc34)CC2)cc1	6	4	4	-4	11
Cc1ccc(C(=O)Nc2cccc3cccnc23)cc1C	-21	-19	-87	-26	-114
COc1ccc(/C=N/Nc2cc(N3CCCC3)nc(N3CCCC3)n2)cc1	-90	68*	12	-6	78
On1ccccc1=S	-23	100*	nt	75*	83
O=c1cc(-c2ccccc2)[nH]c2ccc(F)cc12	?	11	87*	27	18
Cc1cccc(N2C(=O)c3cccc4c(N5CCCCC5)c([N+](=O)[O-])cc(c34)C2=O)c1C	1	-8	62*	-3	2
